The values that follow come from PubChem BioAssay (NCI).

The panel holds about 83,000 compounds, 20% with a hit somewhere; the sample as a whole holds those more often.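 Each cell line was grown in a 96-well plate and treated with one concentration of compound for 48 hours. Values below 10 were considered active.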 Unmarked numbers belong to inactive results. The source made the active and inactive calls.

What all share (experiment): NCI-60 one-dose screen, 48 h (100 = growth as untreated, 0 = no growth, -100 = all killed)
The test system of one assay is SK-MEL-2 melanoma. As to conditions: 10 µM unless noted.
For the next assay, the system named is EKVX NSCLC. Particulars: 10 µM unless noted.
In another assay the test system is SN12C renal. Particulars: 10 µM unless noted.
For a further assay, the system named is UO-31 renal. As to conditions: 10 µM unless noted.
In the next assay the test system is TK-10 renal. As to conditions: 10 µM unless noted.
A further assay has as its system ACHN renal. As to conditions: 10 µM unless noted.
A further assay has as its system CAKI-1 renal. As to conditions: 10 µM unless noted.
The next assay concerns A498 renal. As to conditions: 10 µM unless noted.
A further assay concerns CCRF-CEM leukemia. Particulars: 10 µM unless noted.
Another assay has as its system MOLT-4 leukemia. As to conditions: 10 µM unless noted.
The next assay relates to SR leukemia. As to conditions: 10 µM unless noted.
A further assay concerns RPMI-8226 leukemia. Particulars: 10 µM unless noted.
Another assay has as its system OVCAR-8 ovarian. As to conditions: 10 µM unless noted.
A further assay has as its system OVCAR-5 ovarian. As to conditions: 10 µM unless noted.
Another assay deals with OVCAR-4 ovarian. Particulars: 10 µM unless noted.
The test system of the next assay is SK-OV-3 ovarian. Particulars: 10 µM unless noted.
Another assay has as its system IGROV1 ovarian. Particulars: 10 µM unless noted.
The test system of another assay is OVCAR-3 ovarian. Particulars: 10 µM unless noted.
The subject of a further assay is NCI/ADR-RES ovarian. As to conditions: 10 µM unless noted.
The next assay has as its system HS 578T breast. Particulars: 10 µM.

In the case of `COC(=O)C(CCC(=O)CCl)N1C(=O)c2ccccc2C1=O` (configuration not stated), the growth in the assay with SK-MEL-2 melanoma was 67.4%; with EKVX NSCLC, 108%; with SN12C renal, 69.9%; in the assay on UO-31 renal, 48.4%; in the assay with TK-10 renal, 54%; in the assay with ACHN renal it was 71.2%. Besides, the growth was 67.9% in the assay on CAKI-1 renal; 123% with A498 renal; 5.21% (active) with CCRF-CEM leukemia; 42.6% in the assay on MOLT-4 leukemia; 8.24% (active) in the assay with SR leukemia; -8.21% (active) in the assay on RPMI-8226 leukemia. The growth is 59.2% in the assay with OVCAR-8 ovarian; 79.3% with OVCAR-5 ovarian; 72.9% in the assay on OVCAR-4 ovarian; 113% in the assay with SK-OV-3 ovarian; 27.2% in the assay on IGROV1 ovarian; 19.2% with OVCAR-3 ovarian. Besides, the growth in the assay with NCI/ADR-RES ovarian was 83.5%.
For the compound `O=S(=O)(NCC[C@@H]1C[C@H]1c1ccc2ccccc2c1)c1ccc(C(F)(F)F)cc1`, the growth is 104% in the assay on SK-MEL-2 melanoma; 91.1% in the assay on EKVX NSCLC; 92.9% in the assay on SN12C renal; 81.7% in the assay on UO-31 renal; 100% in the assay with TK-10 renal; 99.2% in the assay on ACHN renal. Moreover, the growth is 79.4% with CAKI-1 renal; 94.2% with A498 renal; 85% in the assay on CCRF-CEM leukemia; 84.3% in the assay with MOLT-4 leukemia; 92.7% in the assay on SR leukemia; 76% in the assay on RPMI-8226 leukemia. Besides, the growth with OVCAR-8 ovarian is 97.4%; with OVCAR-5 ovarian, 99.3%; in the assay with OVCAR-4 ovarian, 79.6%; in the assay on SK-OV-3 ovarian, 103%; in the assay with IGROV1 ovarian, 92%; in the assay on OVCAR-3 ovarian it was 101%. For the same compound, the growth in the assay on HS 578T breast was 89.6%; with NCI/ADR-RES ovarian, 94.3%.
`COc1ccc2[nH]c(O)c(/C=c3/ccc4c(c3)N=C(c3ccc(F)cc3)N=4)c2c1`: the growth in the assay on SK-MEL-2 melanoma is 110%; in the assay with EKVX NSCLC, 80.4%; in the assay with SN12C renal, 50.2%; in the assay on UO-31 renal, 63.2%; in the assay with TK-10 renal it was 116%; in the assay with ACHN renal it was 31.2%. In addition, the growth was 20.1% in the assay on CAKI-1 renal; 92.9% with A498 renal; 42.5% in the assay on CCRF-CEM leukemia; 67.7% in the assay on MOLT-4 leukemia; 59.8% in the assay with SR leukemia; 76.5% in the assay with RPMI-8226 leukemia. In addition, the growth was 76.9% with OVCAR-8 ovarian; 113% in the assay with OVCAR-5 ovarian; -38.2% (active) with OVCAR-4 ovarian; 62.9% in the assay with SK-OV-3 ovarian; -7.41% (active) in the assay on IGROV1 ovarian; 75.3% with OVCAR-3 ovarian. Also, the growth was 51.1% with HS 578T breast and 75.2% in the assay on NCI/ADR-RES ovarian.
On to `COc1ccc(/C(=C\c2cc(OC)c(OC)c(OC)c2)C(=O)Nc2nc3ccc(Cl)cc3s2)cc1`, for which the growth is 94.8% with SK-MEL-2 melanoma; 80.5% with EKVX NSCLC; 96.9% in the assay with SN12C renal; 76.4% in the assay on UO-31 renal; 92.4% in the assay with TK-10 renal; 103% in the assay on ACHN renal. Besides, the growth is 83.2% in the assay on CAKI-1 renal; 97.4% in the assay with A498 renal; 85% in the assay on CCRF-CEM leukemia; 64.4% with MOLT-4 leukemia; 76.4% with SR leukemia; 80.8% in the assay on RPMI-8226 leukemia. Besides, the growth in the assay on OVCAR-8 ovarian was 94.1%; with OVCAR-5 ovarian, 97.2%; in the assay on OVCAR-4 ovarian it was 104%; in the assay on SK-OV-3 ovarian it was 98.4%; with IGROV1 ovarian it was 106%; in the assay on HS 578T breast, 100%. Moreover, the growth in the assay with NCI/ADR-RES ovarian is 92%.
Turning to `Oc1c(-c2cc(C(F)(F)F)[nH]n2)cc(Cl)c(OCc2ccc(Cl)cc2)c1-c1ccc(Cl)c(C(F)(F)F)c1`, the growth is -40.9% (active) in the assay on SK-MEL-2 melanoma; 4.67% (active) in the assay on EKVX NSCLC; 5.54% (active) in the assay on SN12C renal; -27.6% (active) with UO-31 renal; 7.21% (active) with TK-10 renal; 0.909% (active) with ACHN renal. Further, the growth with CAKI-1 renal was -15.7% (active); in the assay on A498 renal, -51.1% (active); in the assay on CCRF-CEM leukemia, 5.04% (active); in the assay with MOLT-4 leukemia, -14.8% (active); with SR leukemia it was 15.2%; with RPMI-8226 leukemia it was -27.9% (active). Besides, the growth in the assay with OVCAR-8 ovarian is 9.67% (active); in the assay on OVCAR-5 ovarian, 30.3%; with OVCAR-4 ovarian, 19%; with SK-OV-3 ovarian, 6.29% (active); in the assay on IGROV1 ovarian, 19.8%; in the assay with OVCAR-3 ovarian, 10.5%. The growth in the assay on HS 578T breast is 5.31% (active); in the assay with NCI/ADR-RES ovarian, 9.38% (active).
As to `CCN(C(=O)Nc1cccc2ccccc12)c1ccccc1`, the growth was 108% with SK-MEL-2 melanoma; 95.9% in the assay with EKVX NSCLC; 103% in the assay on SN12C renal; 73% in the assay on UO-31 renal; 108% in the assay with TK-10 renal; 99.5% with ACHN renal. Moreover, the growth was 99.9% in the assay on CAKI-1 renal; 90.2% in the assay on A498 renal; 109% with CCRF-CEM leukemia; 72.6% with MOLT-4 leukemia; 90.2% in the assay with SR leukemia; 103% in the assay on RPMI-8226 leukemia. The growth in the assay with OVCAR-8 ovarian is 74.3%; with OVCAR-5 ovarian it was 91.6%; with OVCAR-4 ovarian it was 99.9%; in the assay with SK-OV-3 ovarian, 96.2%; in the assay on IGROV1 ovarian, 90.4%; in the assay with OVCAR-3 ovarian, 108%. For the same compound, the figures for the growth in the assay with HS 578T breast and with NCI/ADR-RES ovarian were 111% and 102%, respectively.
As for `CN(C)c1ccc(C(c2ccccc2)c2ccc(N(C)C)cc2)cc1`, the growth in the assay on SK-MEL-2 melanoma was 89.1%; in the assay on EKVX NSCLC, 102%; in the assay with SN12C renal, 92.6%; with UO-31 renal, 62.1%; in the assay on TK-10 renal it was 122%; in the assay with ACHN renal, 97.9%. The growth was 93.1% in the assay with CAKI-1 renal; 107% in the assay on A498 renal; 99.2% with CCRF-CEM leukemia; 85.7% with MOLT-4 leukemia; 68.2% in the assay on SR leukemia; 57.4% in the assay on RPMI-8226 leukemia. The growth is 90.9% in the assay with OVCAR-8 ovarian; 94% in the assay on OVCAR-5 ovarian; 99.8% in the assay on OVCAR-4 ovarian; 106% in the assay with SK-OV-3 ovarian; 113% in the assay with IGROV1 ovarian; 94.9% with OVCAR-3 ovarian. Further, the growth is 98.8% in the assay on HS 578T breast and 85% with NCI/ADR-RES ovarian.
Regarding `COc1cccc2nc(Nc3cccc(NC(=O)c4cc(N5CCOCC5)cc(C(F)(F)F)c4)c3)ccc12`, the growth with SK-MEL-2 melanoma is 79.4%; in the assay on EKVX NSCLC it was 64%; in the assay with SN12C renal, 57%; with UO-31 renal it was 42.3%; in the assay on TK-10 renal, 65.9%; with ACHN renal, 45.1%. Besides, the growth is 60.7% in the assay on CAKI-1 renal; 99.4% with A498 renal; 48.9% with CCRF-CEM leukemia; 35.2% in the assay with MOLT-4 leukemia; 74.4% in the assay with SR leukemia; 31.9% in the assay with RPMI-8226 leukemia. Besides, the growth with OVCAR-8 ovarian is 52.2%; with OVCAR-5 ovarian, 97.5%; in the assay with OVCAR-4 ovarian, 61.9%; in the assay on SK-OV-3 ovarian, 88.9%; with IGROV1 ovarian it was 40.4%; in the assay with OVCAR-3 ovarian, 78%. For the same compound, the growth in the assay on NCI/ADR-RES ovarian was 59.7%.
